We go through seven compounds from PubChem BioAssay (NCATS).

Test [1] addresses Glucocorticoid receptor (Homo sapiens) (UniProt P04150). Description: qHTS assay for small molecule agonists of glucocorticoid receptor signaling (AID 588532; active = well fitted curve in the direction sought with a large enough effect in the signal ratio, with a control signal flat; the % refers to the signal ratio;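 also: 100% = dexamethasone at 0.1 µM and 0% = DMSO only wells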). The note with it: HeLa MMTV-bla, beta-lactamase ratio, agonist, 18 h; stronger effect = higher value; percent of dexamethasone control, DMSO zero. The procedure, abridged:
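Quantitative HTS using CellSensor MMTV-bla HeLa cells in charcoal/dextran-treated serum; compounds tested up to 92 uM. After 18 h at 37 C, CCF4 dye reported reporter induction.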
In general terms: qHTS replaces the single test concentration by a dilution series.

Test [2] has the same target. In words: qHTS assay for small molecule antagonists of glucocorticoid receptor signaling (AID 588533; active = well fitted inhibition curve with a large enough effect in the signal ratio, with a control signal flat, not every such curve was filed as active; the % refers to the signal ratio;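 also: cells stimulated with 2 nM dexamethasone as agonist; % is scaled to controls: 0 for no effect and ±100 for the full control effect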). The note with it: HeLa MMTV-bla, GRE beta-lactamase ratio, antagonist mode, 18 h; series mostly up to 76.8 µM. The procedure, abridged:
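Antagonist-mode qHTS: compound titrations added to GRE-bla HeLa cells, then dexamethasone 2 nM final; 18 h, 37 C. CCF4 FRET fluorescence normalized to dexamethasone and DMSO; IC50 from Hill fit.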

Test [3] in a line: qHTS assay for small molecule antagonists of peroxisome proliferator-activated receptor delta signaling (AID 588535; active = well fitted inhibition curve with a large enough effect in the signal ratio, with a control signal flat, not every such curve was filed as active; the % refers to the signal ratio;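 as to max response: cells co-treated with a PPAR-delta agonist as stimulator during compound exposure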). To be noted: HEK293T PPARd-UAS-bla, beta-lactamase FRET ratio, 18 h; 460 nm channel. The procedure, abridged:
(§1)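 HEK293T PPAR-delta-UAS-bla cells, 4000/well, 2% charcoal/dextran FBS; 5 h 37 C; cpd titration; 18 h 37 C; CCF4 2 h RT; FI 460/530 nm; Hill fit → IC50, efficacy.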

In test [4] the target is Peroxisome proliferator-activated receptor delta (Homo sapiens) (UniProt Q03181). Described as above. To be noted: HEK293T PPARd-UAS-bla, beta-lactamase FRET ratio, 18 h; series mostly up to 76.7 µM. The procedure, abridged: as §1
Sequence of Peroxisome proliferator-activated receptor delta (Homo sapiens) (Q03181 whole entry, looked up): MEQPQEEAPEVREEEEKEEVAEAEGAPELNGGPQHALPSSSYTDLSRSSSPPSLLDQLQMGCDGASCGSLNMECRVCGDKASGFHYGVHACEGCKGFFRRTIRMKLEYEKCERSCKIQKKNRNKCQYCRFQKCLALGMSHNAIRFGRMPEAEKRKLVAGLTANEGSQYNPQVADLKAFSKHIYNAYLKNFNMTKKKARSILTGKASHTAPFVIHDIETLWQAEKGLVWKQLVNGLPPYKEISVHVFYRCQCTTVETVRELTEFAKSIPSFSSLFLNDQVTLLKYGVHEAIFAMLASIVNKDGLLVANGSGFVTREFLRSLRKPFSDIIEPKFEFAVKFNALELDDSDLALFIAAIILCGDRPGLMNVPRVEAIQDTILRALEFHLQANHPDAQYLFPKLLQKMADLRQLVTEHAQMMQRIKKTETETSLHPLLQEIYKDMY
Test [5] deals with Peroxisome proliferator-activated receptor gamma (Homo sapiens) (UniProt P37231). Description: qHTS assay for small molecule agonists of peroxisome proliferator-activated receptor gamma signaling (AID 588536; active = well fitted curve in the direction sought with a large enough effect in the signal ratio, with a control signal flat, not every such curve was filed as active; the % refers to the signal ratio;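 also: 0% = DMSO basal wells and 100% = rosiglitazone at 2 µM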). The note with it: HEK293 PPARg-UAS-bla, beta-lactamase ratio, 16 h, percent of rosiglitazone response, DMSO as zero; series mostly up to 76.7 µM. The procedure, abridged:
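GeneBLAzer PPAR-gamma-UAS-bla HEK293 cells in 1% charcoal/dextran-treated FBS medium were treated 16 h at 37 C with compounds. Beta-lactamase activity was read by CCF4 ratio (460/530 nm). Response was normalized to 2 uM rosiglitazone (100%) and DMSO, then Hill-fitted for EC50 and efficacy.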

Test [6] has the same target. Description: qHTS assay for small molecule antagonists of peroxisome proliferator-activated receptor gamma signaling (AID 588537; active = well fitted inhibition curve with a large enough effect in the signal ratio, with a control signal flat, not every such curve was filed as active; the % refers to the signal ratio;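 also: reporter cells co-stimulated with 50 nM rosiglitazone agonist during compound treatment; % of control where 0% means no effect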). To be noted: HEK293 PPARg-UAS-bla, beta-lactamase ratio, antagonist mode; series mostly up to 76.8 µM. The procedure, abridged: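 Antagonist mode, beta-lactamase reporter in HEK293; charcoal/dextran FBS 1%; 3000 cells/well, 37 C 6-6.5 h; cpd titration + rosiglitazone 50 nM final, 16 h 37 C; CCF4, 2 h RT; 460/530 nm; Hill fit → IC50, efficacy.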

Test [7] is described as follows: qHTS assay for small molecule agonists of retinoid X receptor alpha signaling (AID 588544).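 As to activation: 0% = DMSO basal wells and 100% = reference agonist.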 To be noted: HEK293T RXRa-UAS-bla, beta-lactamase reporter, 18 h; 530 nm emission.
In test [8] the target is Retinoic acid receptor RXR-alpha (Homo sapiens) (UniProt P19793). Described as above. To be noted: HEK293T RXRa-UAS-bla, beta-lactamase reporter, 18 h; series mostly up to 76.7 µM.
Sequence of Retinoic acid receptor RXR-alpha (Homo sapiens) (P19793 whole entry, looked up): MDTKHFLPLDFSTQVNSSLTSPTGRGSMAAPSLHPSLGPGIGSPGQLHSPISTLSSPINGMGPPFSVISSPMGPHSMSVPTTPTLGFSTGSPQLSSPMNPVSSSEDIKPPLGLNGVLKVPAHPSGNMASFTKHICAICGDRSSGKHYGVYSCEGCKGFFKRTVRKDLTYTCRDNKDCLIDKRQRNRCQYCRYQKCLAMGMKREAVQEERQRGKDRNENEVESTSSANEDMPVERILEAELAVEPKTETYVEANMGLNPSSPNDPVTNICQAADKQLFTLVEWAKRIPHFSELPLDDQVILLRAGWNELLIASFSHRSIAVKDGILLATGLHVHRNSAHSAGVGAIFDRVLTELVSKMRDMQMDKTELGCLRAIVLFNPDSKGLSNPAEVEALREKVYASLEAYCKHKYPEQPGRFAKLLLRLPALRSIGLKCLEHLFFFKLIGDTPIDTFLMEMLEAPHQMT
Test [9] can be described thus: qHTS assay for small molecule antagonists of retinoid X receptor alpha signaling (AID 588546; active = well fitted inhibition curve with a large enough effect in the signal ratio, with a control signal flat, not every such curve was filed as active; the % refers to the signal ratio;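 also: cells stimulated with 9-cis-retinoic acid as agonist; % is scaled to controls: 0 for no effect and ±100 for the full control effect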). The note with it: HEK293T RXRa-UAS-bla, beta-lactamase ratio, antagonist mode; measured here: W530 green channel, cytotoxicity proxy. The procedure, abridged:
(§2)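 Beta-lactamase reporter inhibition, read as CCF4 fluorescence ratio (ex 405, em 460/530 nm) after 2 h at RT. HEK293T UAS-bla cells, 2500/well, were stimulated with 9-cis-RA at 500 or 100 nM final alongside test compound for 18 h at 37 C.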

Test [10] addresses Retinoic acid receptor RXR-alpha (Homo sapiens) (UniProt P19793). Described as above. The note with it: HEK293T RXRa-UAS-bla, beta-lactamase ratio, antagonist mode. The procedure, abridged:
as §2

Test [11] has as its target Thyroid hormone receptor beta (Homo sapiens) (UniProt P10828). In words: qHTS assay for small molecule antagonists of thyroid hormone receptor beta signaling (AID 588547; active = well fitted inhibition curve with a large enough effect in the signal ratio, with a control signal flat, not every such curve was filed as active; the % refers to the signal ratio;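 also: cells stimulated with 0.4 nM T3 agonist during compound exposure; % is scaled to controls: 0 for no effect and ±100 for the full control effect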). To be noted: TR-UAS-bla HEK293, beta-lactamase ratio, antagonist mode, 18 h. The procedure, abridged: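 Inhibition of T3-driven (0.4nM final) beta-lactamase reporter activity was measured over 0.59 nM to 92 uM compound after 18 h at 37 C. The cells were GripTite HEK293 TR-UAS-bla in charcoal/dextran-stripped serum, with CCF4 ratio read-out and IC50 from Hill fits.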

A short description of test [12]: qHTS assay for small molecule agonists of the antioxidant response element (ARE) signaling pathway (AID 651741; active = well fitted activation curve with a large enough effect in the signal ratio; the % refers to the signal ratio; also: % of control where 0% means no effect). The note with it: HepG2 ARE-bla reporter, beta-lactamase FRET ratio, 16 h; series mostly up to 96 µM. The procedure, abridged: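 Quantitative HTS in HepG2 cells stably expressing an ARE-beta-lactamase reporter; 16 h compound exposure at 37 C, followed by 2 h room-temperature incubation with LiveBLAzer B/G FRET substrate and fluorescence measurement.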

Test [13] in a line: qHTS assay for small molecule activators of the p53 signaling pathway (AID 651743; active = well fitted activation curve with a large enough effect in the signal ratio, not every such curve was filed as active; the % refers to the signal ratio; also: % of control where 0% means no effect). The note with it: HCT-116 p53RE-bla, beta-lactamase FRET ratio, 16 h; stronger effect = higher value. The procedure, abridged: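 Read-out is fluorescence intensity from the LiveBLAzer B/G FRET substrate, added for 2 hours at room temperature after HCT-116 p53RE-bla cells had been incubated with compounds for 16 hours at 37 C.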

A short description of test [14]: qHTS assay for small molecule activators of the nuclear factor-kappa B (NF-kB) signaling pathway (AID 651749; active = well fitted activation curve with a large enough effect in the signal ratio; the % refers to the signal ratio; also: % of control where 0% means no effect). The note with it: NF-kB-bla ME-180 cells, beta-lactamase FRET ratio, 16 h; stronger effect = higher value. The procedure, abridged: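 Readout: beta-lactamase reporter driven by an NF-kB response element, detected fluorescently as loss of FRET. Cells were the ME-180 line, treated 16 hr at 37C with pin-transferred compound.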

For test [15], the target named is Vitamin D3 receptor (Homo sapiens) (UniProt P11473). Description: qHTS assay for small molecule antagonists of vitamin D receptor signaling (AID 588541).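 Also: receptor activated by calcitriol during compound treatment; % is scaled to controls: 0 for no effect and ±100 for the full control effect.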 The note with it: HEK293T VDR-UAS-bla, beta-lactamase ratio, antagonist mode; series mostly up to 76.7 µM. The procedure, abridged:
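Antagonist-mode beta-lactamase reporter assay: HEK293T VDR-UAS-bla cells were exposed to titrated compound alongside 1-alpha,25-dihydroxyvitamin D3 at 3 nM final for 16 h. Values were normalized to the 50 nM agonist control and DMSO basal, with IC50 and efficacy from Hill equation fits.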

The target is the same in test [16]. Description: qHTS assay for small molecule agonists of vitamin D receptor signaling (AID 588543).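 Also: 0% = DMSO basal and 100% = reference agonist control.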 The note with it: HEK293T VDR-UAS-bla, beta-lactamase ratio, 16 h; series mostly up to 76.8 µM. The procedure, abridged: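 Measured: β-lactamase reporter activity (CCF4, 405 nm excitation, 460/530 nm emission) in HEK293T VDR-UAS-bla cells after 16 h compound exposure at 37 °C. Normalization against 50 nM 1α,25-dihydroxyvitamin D3 and DMSO; Hill-fit EC50.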

Test [17] addresses Thyroid hormone receptor beta (Homo sapiens) (UniProt P10828). Description: qHTS assay for small molecule agonists of thyroid hormone receptor beta signaling (AID 588545).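 Also: 0% = DMSO only and 100% = 10 nM T3.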 The note with it: TR-UAS-bla GripTite HEK 293, beta-lactamase ratio, agonist mode, 18 h, percent of T3 response, DMSO as zero; series mostly up to 76.7 µM. The procedure, abridged: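 Efficacy and EC50 values derive from Hill fits of qHTS titration data, normalized to 10 nM T3 and DMSO-only wells. HEK 293 reporter cells were stimulated for 18 hrs at 37 C, with beta-lactamase activity measured by CCF4 fluorescence.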

Test [18] addresses Voltage-gated inwardly rectifying potassium channel KCNH2 (Homo sapiens) (UniProt Q12809). In words: qHTS Assay for Small Molecule Inhibitors of the Human hERG Channel Activity (AID 588834; active = well fitted inhibition curve with a large enough effect;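 also: top concentration of the series differs between compounds; % is scaled to controls: 0 for no effect and ±100 for the full control effect; lower thallium flux fluorescence means stronger hERG block; nearly all actives have a fitted effect of over 50% in size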). The note with it: U2OS BacMam hERG, FluxOR thallium flux fluorescence; series mostly up to 92.2 µM. The procedure, abridged:
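Blockade is seen as reduced FluxOR thallium-flux fluorescence in U2OS cells expressing hERG from a BacMam construct, in Opti-MEM with 2% FCS. Concentration-response data fitted to the Hill equation for AC50.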

“And” between values parts separate entries of the source, which are not always exact repeats. Identical values can stand only once. Inconclusive results are not listed. The source made the active and inactive calls. Unless noted, calls follow the shape of the full dose curve.

Sequence of Glucocorticoid receptor (Homo sapiens) (P04150 whole entry, looked up): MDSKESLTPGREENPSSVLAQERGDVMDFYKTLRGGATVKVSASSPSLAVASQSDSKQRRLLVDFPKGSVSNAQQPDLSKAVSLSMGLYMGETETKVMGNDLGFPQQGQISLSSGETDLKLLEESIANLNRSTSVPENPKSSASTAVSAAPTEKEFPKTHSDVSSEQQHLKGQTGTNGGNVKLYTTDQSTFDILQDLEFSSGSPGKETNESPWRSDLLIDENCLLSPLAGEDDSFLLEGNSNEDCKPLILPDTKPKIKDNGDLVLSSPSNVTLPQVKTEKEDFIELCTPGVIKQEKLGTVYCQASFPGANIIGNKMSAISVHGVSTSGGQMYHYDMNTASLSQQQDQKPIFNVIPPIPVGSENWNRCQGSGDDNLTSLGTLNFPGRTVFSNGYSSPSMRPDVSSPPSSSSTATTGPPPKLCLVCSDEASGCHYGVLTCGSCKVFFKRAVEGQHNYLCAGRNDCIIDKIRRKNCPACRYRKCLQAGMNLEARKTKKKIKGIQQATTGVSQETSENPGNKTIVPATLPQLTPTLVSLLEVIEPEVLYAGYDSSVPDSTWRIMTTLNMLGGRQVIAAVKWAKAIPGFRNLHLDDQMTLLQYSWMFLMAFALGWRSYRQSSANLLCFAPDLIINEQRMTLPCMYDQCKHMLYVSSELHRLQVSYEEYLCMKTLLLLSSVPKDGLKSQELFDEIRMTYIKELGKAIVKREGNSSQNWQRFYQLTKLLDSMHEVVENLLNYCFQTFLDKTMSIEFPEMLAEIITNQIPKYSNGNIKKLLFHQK
Sequence of Thyroid hormone receptor beta (Homo sapiens) (P10828 whole entry, looked up): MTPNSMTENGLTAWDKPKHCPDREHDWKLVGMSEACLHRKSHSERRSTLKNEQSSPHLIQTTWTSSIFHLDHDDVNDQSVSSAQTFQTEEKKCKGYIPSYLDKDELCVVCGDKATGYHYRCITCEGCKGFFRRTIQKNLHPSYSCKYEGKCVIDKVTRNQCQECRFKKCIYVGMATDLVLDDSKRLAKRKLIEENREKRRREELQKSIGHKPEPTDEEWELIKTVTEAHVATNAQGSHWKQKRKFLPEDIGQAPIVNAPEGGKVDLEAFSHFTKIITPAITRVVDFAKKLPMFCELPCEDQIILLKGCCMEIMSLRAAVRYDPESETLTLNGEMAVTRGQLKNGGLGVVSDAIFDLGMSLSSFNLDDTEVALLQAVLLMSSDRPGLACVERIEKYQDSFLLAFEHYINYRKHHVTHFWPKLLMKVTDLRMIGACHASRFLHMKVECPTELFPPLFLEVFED
Sequence of Voltage-gated inwardly rectifying potassium channel KCNH2 (Homo sapiens) (Q12809 whole entry, looked up): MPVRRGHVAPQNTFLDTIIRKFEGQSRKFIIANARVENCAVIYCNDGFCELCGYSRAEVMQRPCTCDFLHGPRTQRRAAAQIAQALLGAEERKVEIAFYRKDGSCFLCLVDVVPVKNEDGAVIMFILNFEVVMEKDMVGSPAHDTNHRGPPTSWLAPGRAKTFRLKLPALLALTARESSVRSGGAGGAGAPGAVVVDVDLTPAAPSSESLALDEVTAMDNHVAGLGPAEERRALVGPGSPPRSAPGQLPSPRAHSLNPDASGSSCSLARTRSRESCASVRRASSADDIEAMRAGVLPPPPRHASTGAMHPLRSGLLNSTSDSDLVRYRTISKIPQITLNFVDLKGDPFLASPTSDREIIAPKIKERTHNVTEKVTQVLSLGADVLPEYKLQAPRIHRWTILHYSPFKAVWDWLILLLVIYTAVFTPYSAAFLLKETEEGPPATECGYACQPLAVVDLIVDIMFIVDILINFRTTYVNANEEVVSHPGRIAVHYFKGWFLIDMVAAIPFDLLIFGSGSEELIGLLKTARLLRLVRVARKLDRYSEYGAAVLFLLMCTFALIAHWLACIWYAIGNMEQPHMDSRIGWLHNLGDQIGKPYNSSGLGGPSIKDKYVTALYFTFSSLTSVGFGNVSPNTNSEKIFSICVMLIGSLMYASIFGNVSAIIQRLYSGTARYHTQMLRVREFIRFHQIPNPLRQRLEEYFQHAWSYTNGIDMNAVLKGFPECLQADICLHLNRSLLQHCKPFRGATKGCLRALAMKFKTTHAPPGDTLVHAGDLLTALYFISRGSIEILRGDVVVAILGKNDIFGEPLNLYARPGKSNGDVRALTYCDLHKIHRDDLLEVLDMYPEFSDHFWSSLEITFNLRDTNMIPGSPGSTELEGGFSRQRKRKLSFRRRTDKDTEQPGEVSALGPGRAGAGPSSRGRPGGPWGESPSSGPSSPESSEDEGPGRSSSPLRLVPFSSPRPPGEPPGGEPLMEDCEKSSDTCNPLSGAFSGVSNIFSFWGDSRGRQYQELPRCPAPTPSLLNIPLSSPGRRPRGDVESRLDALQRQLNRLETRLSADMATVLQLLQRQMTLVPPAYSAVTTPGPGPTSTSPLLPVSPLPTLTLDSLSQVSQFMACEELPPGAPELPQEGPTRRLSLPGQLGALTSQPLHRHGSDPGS
Sequence of Vitamin D3 receptor (Homo sapiens) (P11473 whole entry, looked up): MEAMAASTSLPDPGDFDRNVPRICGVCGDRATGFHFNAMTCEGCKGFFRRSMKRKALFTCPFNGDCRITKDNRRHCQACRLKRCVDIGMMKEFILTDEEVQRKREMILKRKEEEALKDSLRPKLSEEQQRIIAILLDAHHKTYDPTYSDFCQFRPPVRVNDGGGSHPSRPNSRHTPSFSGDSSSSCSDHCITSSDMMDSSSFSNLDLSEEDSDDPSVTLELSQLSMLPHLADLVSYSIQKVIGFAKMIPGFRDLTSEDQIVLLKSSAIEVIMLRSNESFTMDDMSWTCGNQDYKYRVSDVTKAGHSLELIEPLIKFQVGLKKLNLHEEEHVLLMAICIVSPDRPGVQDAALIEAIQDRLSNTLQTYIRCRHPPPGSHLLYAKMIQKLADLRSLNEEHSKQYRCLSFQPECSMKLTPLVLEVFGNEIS
Sequence of Peroxisome proliferator-activated receptor gamma (Homo sapiens) (P37231 whole entry, looked up): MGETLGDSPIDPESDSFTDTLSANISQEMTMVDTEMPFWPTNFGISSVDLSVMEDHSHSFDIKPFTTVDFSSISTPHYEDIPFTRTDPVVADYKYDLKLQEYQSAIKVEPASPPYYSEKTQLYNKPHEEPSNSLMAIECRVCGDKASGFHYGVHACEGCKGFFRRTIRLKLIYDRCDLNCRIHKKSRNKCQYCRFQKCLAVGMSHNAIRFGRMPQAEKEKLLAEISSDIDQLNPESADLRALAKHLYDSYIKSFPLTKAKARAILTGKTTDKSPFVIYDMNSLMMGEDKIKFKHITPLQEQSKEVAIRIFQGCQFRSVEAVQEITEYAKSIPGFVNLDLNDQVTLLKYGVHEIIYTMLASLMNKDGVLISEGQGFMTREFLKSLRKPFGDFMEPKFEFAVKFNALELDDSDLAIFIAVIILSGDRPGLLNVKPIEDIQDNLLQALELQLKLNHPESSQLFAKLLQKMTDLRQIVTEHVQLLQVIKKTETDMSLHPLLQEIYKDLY

As to `C=C(C)C(=O)OC`, the activation was -3.9% (inactive) in test [1], -0.845% (inactive) in test [13] and -2.84% (inactive) in [14]. The outcome in test [2], in test [5], in test [6] and in test [8] was inactive. For the same compound, the max response in test [3] is -44.8%; in test [7] it was -17.1%; in test [9], -11.6%; in test [10], -3.12% (inactive). In addition, the Potency entry in test [4] and in [12] was “inactive” each time. In addition, the activity change % (negative = inhibition) in test [11] is -1.4% (inactive).
As for `CCCCCCC=O`, the activation in [1] is -0.214% (inactive); in test [13], 0.659% (inactive); in [14], -0.682% (inactive). For the same compound, the result in test [2], in [5], in test [6], in test [15], in [16] and in [8] was inactive. Moreover, the outcome in test [17] was inactive. For the same compound, the max response in [3] is -42.7%; in [7] it was -2.47%; in test [9], 9.36%; in test [10], 7.58% (inactive). The Potency entry in test [4], in [18] and in test [12] was “inactive” in each case. In addition, the activity change % (negative = inhibition) in test [11] was -17.7% (inactive).
In the case of `COCCOC(=O)c1ccccc1C(=O)OCCOC`, the figures for the activation in test [1], in [13] and in test [14] were -0.475% (inactive), -1.05% (inactive) and 0.152% (inactive), respectively. Also, the result in test [2], in [5], in [6], in test [15] and in test [8] was inactive. Besides, the max response in test [3] is -2.63%; in test [7] it was -5.12%; in test [9], -3.43%; in test [10] it was 23.2% (inactive). The Potency entry in [4], in test [18] and in test [12] was “inactive” throughout. Moreover, the activity change % (negative = inhibition) in [11] was 7.4% (inactive).
With `O=C1OC(=O)c2c(Br)c(Br)c(Br)c(Br)c21`, the activation in test [1] was -2.08% (inactive) and -7.32% (inactive); in test [14], 0.149% (inactive) and 3.05% (inactive). Further, the result in test [2], in [5], in test [6], in test [15], in test [16] and in [8] was inactive. In addition, the result in test [17] was inactive. For the same compound, the max response in test [3] was 19.7% and -28%; in test [7] it was -2.51% and -8.84%; in test [9], -0.218% and -8.01%; in [10], 6.1% (inactive) and -5.43% (inactive). For the same compound, the Potency result in [4] and in [18] was “inactive” each time. The activity change % (negative = inhibition) in test [11] is 7.07% (inactive) and -6.85% (inactive).
Regarding `Cc1cccc([N+](=O)[O-])c1C(=O)O`, the activation in [1] was 4.26% (inactive); in test [13], -3.44% (inactive). For the same compound, the outcome in test [2], in test [5], in test [6], in test [16], in test [8] and in test [17] was inactive. Also, the max response in [3] was 7.62%; in [7], -20.5%; in test [9], -4.5%; in [10] it was -0.976% (inactive). Further, the Potency entry in test [4], in [18] and in [12] was “inactive” each time. The activity change % (negative = inhibition) in test [11] was 13.9% (inactive).
With `CCCCCCCCC`, the activation in test [1] is -2.92% (inactive); in test [13], -1.85% (inactive); in test [14] it was 0.37% (inactive). In addition, the result in [2], in test [5], in test [6], in [15], in test [16] and in test [8] was inactive. Further, the max response in test [3] was 3.26%; in [7] it was -5.14%; in [9], -11.2%; in [10], 0.715% (inactive). The Potency entry in test [4] and in test [12] was “inactive” throughout. In addition, the activity change % (negative = inhibition) in [11] is 13.2% (inactive).
As to `O=C(O[C@@H](C(=O)O)[C@@H](OC(=O)c1ccccc1)C(=O)O)c1ccccc1`, the figures for the activation in test [1], in test [13] and in test [14] were -3.12% (inactive), -2.28% (inactive) and 0.306% (inactive), respectively. Besides, the outcome in [2], in test [5], in test [6] and in [8] was inactive. Moreover, the max response is -10.6% in [3], -17.8% in test [7], 4.27% in test [9] and -0.94% (inactive) in test [10]. In addition, the Potency result in test [4] and in test [18] was “inactive” in each case.
